Data on nine molecules can be found in PubChem BioAssay (NCI).

The panel holds about 83,000 compounds, 20% with a hit somewhere; the sample as a whole holds those more often.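 In brief: 96-well plates, 48 h treatment, single concentration, percent growth endpoint.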 A number with no mark means an inactive call. Active and inactive are the calls of the source. Rule for the calls: active = growth percent below 10; inactive = the rest.

Test in all cases: NCI-60 one-dose screen, 48 h (100 = growth as untreated, 0 = no growth, -100 = all killed)
The subject of one experiment is HCT-15 colon. As to conditions: 10 µM unless noted.
In a further experiment the test system is HT29 colon. As to conditions: 10 µM unless noted.
For another experiment, the system named is SNB-75 CNS. As to conditions: 10 µM unless noted.
In a further experiment the test system is SNB-19 CNS. As to conditions: 10 µM unless noted.
In another experiment the test system is U251 CNS. As to conditions: 10 µM unless noted.
Another experiment deals with PC-3 prostate. As to conditions: 10 µM unless noted.
For a further experiment, the system named is SK-MEL-5 melanoma. As to conditions: 10 µM unless noted.
For the next experiment, the system named is UACC-62 melanoma. As to conditions: 10 µM unless noted.
The next experiment relates to LOX IMVI melanoma. As to conditions: 10 µM.
The next experiment concerns SK-MEL-28 melanoma. As to conditions: 10 µM unless noted.
The test system of a further experiment is SK-MEL-2 melanoma. As to conditions: 10 µM unless noted.
In the next experiment the test system is EKVX NSCLC. As to conditions: 10 µM unless noted.
For a further experiment, the system named is SN12C renal. As to conditions: 10 µM unless noted.
The test system of a further experiment is UO-31 renal. As to conditions: 10 µM unless noted.
In the next experiment the test system is TK-10 renal. As to conditions: 10 µM unless noted.
For a further experiment, the system named is ACHN renal. As to conditions: 10 µM unless noted.
A further experiment concerns A498 renal. As to conditions: 10 µM unless noted.
The next experiment concerns CCRF-CEM leukemia. As to conditions: 10 µM unless noted.
The next experiment has as its system MOLT-4 leukemia. As to conditions: 10 µM unless noted.

Turning to `CCOC(=O)C1(N)CCCCC1`, the growth in the experiment on HCT-15 colon is 112%; with HT29 colon it was 104%; with SNB-75 CNS, 91.8%; in the experiment with SNB-19 CNS it was 96.5%; with U251 CNS, 99.1%; with PC-3 prostate it was 96.6%. Moreover, the growth was 106% in the experiment with SK-MEL-5 melanoma; 105% with UACC-62 melanoma; 102% in the experiment on LOX IMVI melanoma; 165% with SK-MEL-28 melanoma; 106% in the experiment on SK-MEL-2 melanoma; 97.5% in the experiment on EKVX NSCLC. Also, the growth in the experiment on SN12C renal is 93.1%; in the experiment on UO-31 renal, 79.6%; in the experiment with TK-10 renal it was 96.3%; in the experiment on ACHN renal, 104%; with A498 renal, 173%; with CCRF-CEM leukemia, 98.1%. Moreover, the growth with MOLT-4 leukemia was 107%.

For the molecule `BrCc1cccc(C[P+](c2ccccc2)(c2ccccc2)c2ccccc2)c1`, the growth was 92.5% in the experiment with HCT-15 colon; 50.7% in the experiment on HT29 colon; 47.6% with SNB-75 CNS; 52.3% in the experiment on SNB-19 CNS; 19.4% in the experiment on U251 CNS; 23.2% in the experiment on PC-3 prostate. In addition, the growth was 22.6% in the experiment on SK-MEL-5 melanoma; 54.7% with UACC-62 melanoma; 40.2% in the experiment on LOX IMVI melanoma; 67.6% with SK-MEL-28 melanoma; 70.4% in the experiment with SK-MEL-2 melanoma; 44.6% in the experiment with EKVX NSCLC. Also, the growth in the experiment on SN12C renal is 57.7%; in the experiment on UO-31 renal it was 70.7%; in the experiment on TK-10 renal, 90.8%; in the experiment with ACHN renal it was 82.7%; with A498 renal, 84.1%; in the experiment with CCRF-CEM leukemia it was 36.1%. Further, the growth in the experiment on MOLT-4 leukemia is 84.9%.

For the molecule `CC(=O)Nc1ccc(O)c(C)c1`, the growth in the experiment on HCT-15 colon is 118%; with HT29 colon, 98.4%; with SNB-75 CNS, 95.4%; in the experiment on SNB-19 CNS, 104%; in the experiment on U251 CNS, 92.5%; in the experiment with PC-3 prostate, 87%. The growth in the experiment with SK-MEL-5 melanoma is 100%; with UACC-62 melanoma, 104%; in the experiment with LOX IMVI melanoma, 95.4%; in the experiment with SK-MEL-28 melanoma it was 103%; in the experiment on SK-MEL-2 melanoma, 104%; in the experiment with EKVX NSCLC, 112%. Moreover, the growth is 102% in the experiment on SN12C renal; 95.1% in the experiment with UO-31 renal; 93.2% in the experiment with TK-10 renal; 99.4% with ACHN renal; 95.4% in the experiment with CCRF-CEM leukemia; 85.2% in the experiment on MOLT-4 leukemia.

Turning to `COc1ccc2c(c1)Nc1ccccc1S2`, the growth in the experiment with HCT-15 colon is 104%; with HT29 colon, 104%; in the experiment on SNB-75 CNS, 108%; in the experiment with SNB-19 CNS, 110%; with U251 CNS, 97.2%; with PC-3 prostate, 97.9%. In addition, the growth is 101% in the experiment with SK-MEL-5 melanoma; 96.2% with UACC-62 melanoma; 113% with LOX IMVI melanoma; 114% in the experiment on SK-MEL-28 melanoma; 112% with SK-MEL-2 melanoma; 105% in the experiment with EKVX NSCLC. The growth is 107% in the experiment on SN12C renal; 93% in the experiment with UO-31 renal; 107% in the experiment on TK-10 renal; 114% in the experiment on ACHN renal; 104% in the experiment with CCRF-CEM leukemia; 106% in the experiment on MOLT-4 leukemia.

For the molecule `Oc1ccc(CCC2CCNc3ccccc32)cc1` (stereo not drawn), the growth is 83.2% in the experiment with HCT-15 colon; 93.7% in the experiment on HT29 colon; 76.6% in the experiment with SNB-75 CNS; 87.2% with SNB-19 CNS; 71.5% with U251 CNS; 60.7% in the experiment with PC-3 prostate. The growth with SK-MEL-5 melanoma is 58%; in the experiment on UACC-62 melanoma, 72%; in the experiment on LOX IMVI melanoma, 81.1%; in the experiment on SK-MEL-28 melanoma, 94.4%; in the experiment with SK-MEL-2 melanoma, 86.7%; with EKVX NSCLC, 53.5%. Moreover, the growth in the experiment on SN12C renal was 86%; in the experiment on UO-31 renal it was 78.9%; in the experiment on TK-10 renal, 93.2%; in the experiment with ACHN renal, 66.9%; with A498 renal, 69.2%; with CCRF-CEM leukemia, 69.1%. Further, the growth with MOLT-4 leukemia is 84.8%.

With `O=C(O)CCCCCNC(=O)OCc1ccccc1`, the growth was 103% in the experiment with HCT-15 colon; 108% with HT29 colon; 74% in the experiment with SNB-75 CNS; 105% in the experiment with SNB-19 CNS; 94.9% in the experiment on U251 CNS; 95.3% in the experiment with PC-3 prostate. Further, the growth with SK-MEL-5 melanoma is 111%; with UACC-62 melanoma, 101%; in the experiment on LOX IMVI melanoma it was 104%; in the experiment on SK-MEL-28 melanoma, 106%; with SK-MEL-2 melanoma, 119%; with EKVX NSCLC, 98.1%. Moreover, the growth in the experiment with SN12C renal was 97%; in the experiment with UO-31 renal it was 72.9%; in the experiment on TK-10 renal, 109%; in the experiment on ACHN renal, 101%; with A498 renal it was 103%; in the experiment with CCRF-CEM leukemia, 0.55% (active). For the same molecule, the growth with MOLT-4 leukemia is 110%.

For `COc1c(CNC(=O)CCl)cc2[nH]c(C)cc2c1CNC(=O)CCl`, the growth with HCT-15 colon was 70.5%; with HT29 colon it was 38.3%; with SNB-75 CNS, 69.6%; in the experiment on SNB-19 CNS it was 83.5%; in the experiment on U251 CNS it was 10.3%; in the experiment with PC-3 prostate it was 67.9%. Also, the growth was 44.1% in the experiment on SK-MEL-5 melanoma; 30.6% in the experiment on UACC-62 melanoma; 34% with LOX IMVI melanoma; 63.2% with SK-MEL-28 melanoma; 54.9% in the experiment with SK-MEL-2 melanoma; 65.1% in the experiment on EKVX NSCLC. Further, the growth is 53.7% in the experiment on SN12C renal; 60.7% with UO-31 renal; 74.1% in the experiment with TK-10 renal; 37.3% in the experiment with ACHN renal; 84.4% in the experiment with A498 renal; 25.6% with CCRF-CEM leukemia. In addition, the growth in the experiment with MOLT-4 leukemia is 51%.

Turning to `Cc1cc(C(=O)c2ccccc2)cc(C)c1O`, the growth in the experiment on HCT-15 colon was 96.4%; in the experiment with HT29 colon, 113%; in the experiment with SNB-75 CNS it was 87.8%; in the experiment on SNB-19 CNS, 120%; with U251 CNS it was 98.1%; in the experiment with PC-3 prostate, 93.5%. For the same molecule, the growth was 104% in the experiment with SK-MEL-5 melanoma; 108% with UACC-62 melanoma; 92.1% in the experiment on LOX IMVI melanoma; 115% in the experiment with SK-MEL-28 melanoma; 118% with SK-MEL-2 melanoma; 112% with EKVX NSCLC. Also, the growth in the experiment on SN12C renal is 106%; with UO-31 renal, 84%; in the experiment with TK-10 renal it was 123%; with ACHN renal, 99.8%; with A498 renal, 98%; in the experiment with CCRF-CEM leukemia, -22.1% (active).

For `CCCCCC#CC(=O)O`, the growth was 105% in the experiment on HCT-15 colon; 99.5% with HT29 colon; 99.7% in the experiment with SNB-75 CNS; 108% in the experiment on SNB-19 CNS; 98.4% in the experiment with U251 CNS; 98.2% in the experiment on PC-3 prostate. In addition, the growth is 111% with SK-MEL-5 melanoma; 104% in the experiment with UACC-62 melanoma; 104% in the experiment with LOX IMVI melanoma; 113% in the experiment on SK-MEL-28 melanoma; 107% in the experiment with SK-MEL-2 melanoma; 99.8% in the experiment on EKVX NSCLC. Besides, the growth in the experiment on SN12C renal is 105%; in the experiment with UO-31 renal, 81.5%; in the experiment with TK-10 renal, 104%; in the experiment with ACHN renal it was 97.1%; with A498 renal, 105%; with CCRF-CEM leukemia, 102%. Besides, the growth with MOLT-4 leukemia is 101%.
